Test results from the supplement of paper PMC8371130.
Counter-ions that a name gives are not always drawn.

System: HL-1
Assay: relative cell viability (CellTiter-Glo) vs DMSO control (% of DMSO control); higher = more viable cells
How it was run: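 HL-1 mouse atrial cardiomyocytes were plated in 384-well plates at 1000 cells per well together with compounds at 40, 200, 1000 or 5000 nM in 0.01% DMSO. One day later, cells went to a hypoxic workstation (1% O2) for 48 h, then were reoxygenated for 24 h in a normal incubator, or stayed in normoxia for the same time. Cell viability was read by CellTiter-Glo luminescence and normalised to vehicle-treated control cells.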

[1] = oxygen condition: hypoxia 48 h (1% O2) + reoxygenation 24 h, 40 nM
[2] = oxygen condition: hypoxia 48 h (1% O2) + reoxygenation 24 h, 200 nM
[3] = oxygen condition: hypoxia 48 h (1% O2) + reoxygenation 24 h, 1000 nM
[4] = oxygen condition: hypoxia 48 h (1% O2) + reoxygenation 24 h, 5000 nM
[5] = oxygen condition: normoxia 72 h, 40 nM
[6] = oxygen condition: normoxia 72 h, 200 nM
[7] = oxygen condition: normoxia 72 h, 1000 nM
[8] = oxygen condition: normoxia 72 h, 5000 nM

| SMILES | relative cell viability [1] | relative cell viability [2] | relative cell viability [3] | relative cell viability [4] | relative cell viability [5] | relative cell viability [6] | relative cell viability [7] | relative cell viability [8] |
| --- | --- | --- | --- | --- | --- | --- | --- | --- |
| CCN(CC)C(=O)C1(c2ccccc2)CC1CN (stereo not given) [Milnacipran HCl] | 107 | 108 | 105 | 118 | 107 | 101 | 106 | 109 |
| CNC(=O)c1ccc(N2C(=S)N(c3ccc(C#N)c(C(F)(F)F)c3)C(=O)C2(C)C)cc1F | 99.6 | 103 | 51.5 | 106 | 99.6 | 102 | 106 | 109 |
| CCc1c2c(nc3ccc(OC(=O)N4CCC(N5CCCCC5)CC4)cc13)-c1cc3c(c(=O)n1C2)COC(=O)[C@]3(O)CC [Irinotecan] | 99.9 | 90.1 | 51.8 | 28.7 | 95.2 | 83.4 | 64.9 | 22.8 |
| CC#CCn1c(N2CCC[C@@H](N)C2)nc2c1c(=O)n(Cc1nc(C)c3ccccc3n1)c(=O)n2C [Linagliptin] | 96.7 | 103 | 104 | 105 | 106 | 105 | 107 | 106 |
| CCOc1ccc2nc(S(N)(=O)=O)sc2c1 [Ethoxzolamide] | 100 | 101 | 96.7 | 105 | 102 | 98.8 | 102 | 108 |
| N[C@@H](Cc1cc(I)c(Oc2cc(I)c(O)c(I)c2)c(I)c1)C(=O)O [L-Thyroxine] | 98.5 | 101 | 99.6 | 110 | 108 | 101 | 99.3 | 109 |
| COc1ccc(CN2CCN(C(c3ccc(F)cc3)c3ccc(F)cc3)CC2)c(OC)c1OC [Lomerizine HCl] | 96.9 | 105 | 108 | 106 | 68.3 | 102 | 106 | 108 |
| O=C(NCCO[N+](=O)[O-])c1cccnc1 [Nicorandil] | 101 | 105 | 108 | 102 | 104 | 98.1 | 99.2 | 102 |
| Cc1cc(C2CCCCC2)n(O)c(=O)c1 [Ciclopirox] | 95.4 | 92.3 | 80.4 | 5.32 | 87.8 | 69.4 | 20 | 2.16 |
| CCOc1ccc2ccccc2c1C(=O)N[C@@H]1C(=O)N2[C@@H]1SC(C)(C)[C@@H]2C(=O)O [nafcillin sodium monohydrate] | 92.6 | 104 | 105 | 109 | 99.1 | 101 | 103 | 107 |
| O=C(CCCCCCC(=O)Nc1ccccc1)NO [Vorinostat] | 101 | 105 | 85 | 27.2 | 103 | 101 | 90.1 | 14.6 |
| COc1cc2nc(N(C)CCCNC(=O)C3CCCO3)nc(N)c2cc1OC (stereo not given) [Alfuzosin hydrochloride] | 103 | 106 | 99.9 | 106 | 103 | 107 | 114 | 112 |
| C[C@@](Cc1ccc(O)c(O)c1)(NN)C(=O)O [Carbidopa] | 101 | 100 | 101 | 106 | 96.4 | 96.4 | 102 | 110 |
| CCCCNC(=O)NS(=O)(=O)c1ccc(C)cc1 [Tolbutamide] | 99 | 99.7 | 101 | 113 | 103 | 102 | 102 | 110 |
| CN(C)CC/C=C1/c2ccccc2Sc2ccc(Cl)cc21 [Chlorprothixene] | 105 | 112 | 102 | 115 | 108 | 107 | 118 | 118 |
| Cc1ncc([N+](=O)[O-])n1CC(O)CCl (stereo not given) [Ornidazole] | 106 | 109 | 123 | 115 | 108 | 108 | 103 | 117 |
| COC(=O)C1=C(C)NC(C)=C(C(=O)OCC(C)C)C1c1ccccc1[N+](=O)[O-] (stereo not given) [Nisoldipine] | 106 | 104 | 107 | 110 | 99.2 | 110 | 116 | 111 |
| COc1ccc([C@@H]2Sc3ccccc3N(CCN(C)C)C(=O)[C@@H]2OC(C)=O)cc1 [Diltiazem HCl] | 104 | 105 | 106 | 114 | 105 | 108 | 109 | 113 |
| N=C(N)NCCN1CCCCCCC1 [Guanethidine Sulfate] | 101 | 101 | 96.2 | 113 | 103 | 107 | 103 | 116 |
| CCC[C@@H]1C[C@@H](C(=O)N[C@@H]([C@H]2O[C@H](SC)[C@H](O)[C@@H](O)[C@H]2O)[C@H](C)Cl)N(C)C1 [Clindamycin hydrochloride] | 98.5 | 93.8 | 91.3 | 102 | 102 | 98 | 100 | 86.2 |
